This passage reports AC50 and outcome results from PubChem BioAssay.

SMILES strings stand for the structures. Records with an inconclusive call do not appear. Activity calls are given as the source filed them. Unless noted, no cut-off is given here; in the data, nearly all actives have AC50 up to about 26 µM.

The nature of the first assay: viability loss in pontine glioma line – cell-based, SU-DIPG-XIII, MIPE5.0, CellTiter-Glo, qHTS, dose response (AID 1347064; cut-off not given, nearly all actives have AC50 up to about 23 µM;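 for AC50: cells exposed to compound for 48 hours before the viability read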). The settings on record: CellTiter-Glo ATP luminescence.
As for `Cc1c(-c2cnccn2)ssc1=S`, the AC50 was 10.5 µM (active). Take `N[C@@H](CC(=O)N1CCn2c(nnc2C(F)(F)F)C1)Cc1cc(F)c(F)cc1F`: the call was inactive. Same read-out and setting: then `OC[C@@H](O)[C@@H](O)[C@H](O)[C@@H](O)CO`, with “inactive”; and `O=c1ccn([C@@H]2O[C@H](CO)[C@@H](O)[C@H]2O)c(=O)[nH]1`, with “inactive”. Same read-out and setting: then `N#C[C@@H]1C[C@@H]2C[C@@H]2N1C(=O)[C@@H](N)C12CC3CC(CC(O)(C3)C1)C2`, with “inactive”; and `CC(C)(CO)[C@@H](O)C(=O)NCCC(=O)O`, with “inactive”; and `CC(C)C(C)/C=C/C(C)C1CCC2C3=CC=C4CC(O)CCC4(C)C3CCC21C` (stereo unspecified), with “inactive”. As to `C[C@H]1COC2=C1C(=O)C(=O)c1c2ccc2c1CCCC2(C)C`, the half-maximal activity concentration (AC50) is 18.6 µM (active). With `COC1=C(OC)C(=O)C(C/C=C(\C)CC/C=C(\C)CC/C=C(\C)CC/C=C(/C)CC/C=C(\C)CC/C=C(\C)CC/C=C(\C)CC/C=C(\C)CC/C=C(\C)CCC=C(C)C)=C(C)C1=O`, the compound was classed as inactive.

Regarding `COC(=O)/C=C/C(=O)OC`, the outcome was inactive.

As for `Cc1cc2nc3c(=O)[nH]c(=O)nc-3n(CC(O)C(O)C(O)CO)c2cc1C` (stereo unspecified), the outcome was inactive.

As for `CN[C@@H]1[C@H](O[C@H]2[C@H](O[C@@H]3[C@@H](O)[C@H](O)[C@@H](N=C(N)N)[C@H](O)[C@H]3N=C(N)N)O[C@@H](C)[C@]2(O)C=O)O[C@@H](CO)[C@H](O)[C@H]1O`, the compound was classed as inactive.

In the case of `Cc1coc2c1C(=O)C(=O)c1c-2ccc2c1CCCC2(C)C`, the AC50 is 5.9 µM (active). On the same count and under the same terms, then `CC[C@@]1(O)C(=O)OCc2c1cc1n(c2=O)Cc2cc3cc(O)ccc3nc2-1`, with 0.0661 µM (active); and `CC[C@]1(O)CC2CN(CCc3c([nH]c4ccccc34)[C@@](C(=O)OC)(c3cc4c(cc3OC)N(C)[C@H]3[C@@](O)(C(=O)OC)[C@H](OC(C)=O)[C@]5(CC)C=CCN6CC[C@]43[C@@H]65)C2)C1` (stereo partly specified), with 0.0833 µM (active). Regarding `N#CC(c1ccc(Cl)cc1)c1c(Cl)cc(-n2ncc(=O)[nH]c2=O)cc1Cl` (stereo unspecified), the call was inactive. For the compound `COc1ccc2nc3cc(Cl)ccc3c(Nc3cc(CN4CCCC4)c(O)c(CN4CCCC4)c3)c2n1`, the AC50 was 13.2 µM (active).

The nature of the next assay: viability loss in pontine glioma line – cell-based, SU-DIPG-XXV, MIPE5.0, CellTiter-Glo, qHTS, dose response (AID 1347065).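 Note: cells exposed to compound for 48 hours before ATP readout.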 The settings on record: CellTiter-Glo ATP luminescence.
In the case of `Cc1c(-c2cnccn2)ssc1=S`, the AC50 is 11.8 µM (active).

In the case of `CC(NCCc1ccc(O)cc1)C(O)c1ccc(O)cc1` (stereo unspecified), the outcome was inactive. Same read-out and setting: then `N[C@@H](CC(=O)N1CCn2c(nnc2C(F)(F)F)C1)Cc1cc(F)c(F)cc1F`, with “inactive”; and `OC[C@@H](O)[C@@H](O)[C@H](O)[C@@H](O)CO`, with “inactive”; and `O=c1ccn([C@@H]2O[C@H](CO)[C@@H](O)[C@H]2O)c(=O)[nH]1`, with “inactive”. The same measure, in the same setting: then `N#C[C@@H]1C[C@@H]2C[C@@H]2N1C(=O)[C@@H](N)C12CC3CC(CC(O)(C3)C1)C2`, with “inactive”.

On to `CC(C)C(C)/C=C/C(C)C1CCC2C3=CC=C4CC(O)CCC4(C)C3CCC21C` (stereo unspecified), for which the call was inactive. Take `C[C@H]1COC2=C1C(=O)C(=O)c1c2ccc2c1CCCC2(C)C`: the AC50 was 20.9 µM (active). The same measure, in the same setting: then `OC(c1cc(C(F)(F)F)nc2c(C(F)(F)F)cccc12)C1CCCCN1` (stereo unspecified), with 20.9 µM (active).

For `CN1C(C(=O)Nc2ccccn2)=C(O)c2sc(Cl)cc2S1(=O)=O`, the compound was classed as inactive. Still for that read-out and setting: then `COC1=C(OC)C(=O)C(C/C=C(\C)CC/C=C(\C)CC/C=C(\C)CC/C=C(/C)CC/C=C(\C)CC/C=C(\C)CC/C=C(\C)CC/C=C(\C)CC/C=C(\C)CCC=C(C)C)=C(C)C1=O`, with “inactive”. On the same count and under the same terms, then `COC(=O)/C=C/C(=O)OC`, with “inactive”; and `Cc1cc2nc3c(=O)[nH]c(=O)nc-3n(CC(O)C(O)C(O)CO)c2cc1C` (stereo unspecified), with “inactive”. Same read-out and setting: then `CN[C@@H]1[C@H](O[C@H]2[C@H](O[C@@H]3[C@@H](O)[C@H](O)[C@@H](N=C(N)N)[C@H](O)[C@H]3N=C(N)N)O[C@@H](C)[C@]2(O)C=O)O[C@@H](CO)[C@H](O)[C@H]1O`, with “inactive”; and `CCCCS(=N)(=O)CCC(N)C(=O)O` (stereo unspecified), with “inactive”.

Regarding `Cc1coc2c1C(=O)C(=O)c1c-2ccc2c1CCCC2(C)C`, the AC50 was 16.6 µM (active). `Nc1nc(F)nc2c1ncn2[C@@H]1O[C@H](COP(=O)(O)O)[C@@H](O)[C@@H]1O`: the outcome was inactive.

Consider `CC[C@@]1(O)C(=O)OCc2c1cc1n(c2=O)Cc2cc3cc(O)ccc3nc2-1`, for which the concentration at half-maximal activity (AC50) was 0.148 µM (active). On the same count and under the same terms, then `CC[C@]1(O)CC2CN(CCc3c([nH]c4ccccc34)[C@@](C(=O)OC)(c3cc4c(cc3OC)N(C)[C@H]3[C@@](O)(C(=O)OC)[C@H](OC(C)=O)[C@]5(CC)C=CCN6CC[C@]43[C@@H]65)C2)C1` (stereo partly specified), with 0.0148 µM (active); and `C=CC[C@@H]1/C=C(\C)C[C@H](C)C[C@H](OC)[C@H]2O[C@@](O)(C(=O)C(=O)N3CCCC[C@H]3C(=O)O[C@H](/C(C)=C/[C@@H]3CC[C@@H](O)[C@H](OC)C3)[C@H](C)[C@@H](O)CC1=O)[C@H](C)C[C@@H]2OC`, with 20.9 µM (active). Take `Clc1ccc(CCC(Cn2ccnc2)Sc2c(Cl)cccc2Cl)cc1` (stereo unspecified): the call was inactive. Take `COc1ccc2nc3cc(Cl)ccc3c(Nc3cc(CN4CCCC4)c(O)c(CN4CCCC4)c3)c2n1`: the AC50 was 7.42 µM (active). Turning to `CC(=O)NC(CS)C(=O)O` (stereo unspecified), the call was inactive. On the same count and under the same terms, then `C[C@]12CCC3c4ccc(O)cc4CCC3C1CCC2=O` (stereo partly specified), with “inactive”.
